Hits are enriched below; roughly 6.9% of the tested compounds scored in any of these assays.
SKKanGAS inh – blocks kanamycin growth of S. pyogenes SKKanGAS strain | BacTiter-Glo, 6 h | inhibition, % at 7.5 µM | hit rate 1.3% among 300,000;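 active = mean replicate score, as percent of positive control median, at least 50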;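 note: strain carries kanamycin resistance gene driven by streptokinase promoter and grows in 40 µg/ml kanamycin; loss of luminescence reflects streptokinase promoter inhibition or plain growth inhibition; 0% = median of DMSO wells and 100% = positive control at its reference dose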
CSC inhib – cancer stem cell inhibition; inhibition, % at 7.5 µM; AID 2717; hit rate 1.1% among 300,000; cancer stem cell-like cells viability, luminescence; in the data active = inhibition above about 75%; tested in HMLE shEcad cells
MPTP block – inhibitors of mitochondrial permeability transition pore | hit rate 1.4% among 360,000 | isolated mouse mitochondria, Ca2+ swelling absorbance, 30 min | inhibition, % at 10 µM;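 active = inhibition of 50% or more, scaled per plate between neutral and stimulator controls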;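 note: 0% = DMSO wells given calcium and 100% = 1 mM EGTA wells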
Mdm2-MdmX inh – disrupts the human Mdm2-MdmX interaction. O15151+Q00987. SaOS-2 split-luciferase Mdm2/MdmX complementation, luminescence. inhibition, % at 8 µM. hit rate 3% among 330,000;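 active = inhibition of at least 50% at 8 µM in the primary screen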
Target sequence (O15151 whole entry, looked up): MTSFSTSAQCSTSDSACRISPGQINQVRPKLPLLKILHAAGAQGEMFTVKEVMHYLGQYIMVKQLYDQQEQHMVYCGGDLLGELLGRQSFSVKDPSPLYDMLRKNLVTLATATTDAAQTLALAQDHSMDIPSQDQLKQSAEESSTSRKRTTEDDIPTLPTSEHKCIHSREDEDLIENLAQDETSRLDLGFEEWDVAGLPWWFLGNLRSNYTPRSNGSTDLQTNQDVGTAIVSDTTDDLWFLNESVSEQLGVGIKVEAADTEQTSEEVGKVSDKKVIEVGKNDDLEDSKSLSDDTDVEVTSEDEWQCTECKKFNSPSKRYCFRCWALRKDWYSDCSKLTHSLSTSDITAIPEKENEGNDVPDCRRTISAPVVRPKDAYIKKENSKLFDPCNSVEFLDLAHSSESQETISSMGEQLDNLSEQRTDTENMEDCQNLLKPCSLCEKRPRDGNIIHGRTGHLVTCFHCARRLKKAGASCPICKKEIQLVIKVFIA
Target sequence (Q00987 whole entry, looked up): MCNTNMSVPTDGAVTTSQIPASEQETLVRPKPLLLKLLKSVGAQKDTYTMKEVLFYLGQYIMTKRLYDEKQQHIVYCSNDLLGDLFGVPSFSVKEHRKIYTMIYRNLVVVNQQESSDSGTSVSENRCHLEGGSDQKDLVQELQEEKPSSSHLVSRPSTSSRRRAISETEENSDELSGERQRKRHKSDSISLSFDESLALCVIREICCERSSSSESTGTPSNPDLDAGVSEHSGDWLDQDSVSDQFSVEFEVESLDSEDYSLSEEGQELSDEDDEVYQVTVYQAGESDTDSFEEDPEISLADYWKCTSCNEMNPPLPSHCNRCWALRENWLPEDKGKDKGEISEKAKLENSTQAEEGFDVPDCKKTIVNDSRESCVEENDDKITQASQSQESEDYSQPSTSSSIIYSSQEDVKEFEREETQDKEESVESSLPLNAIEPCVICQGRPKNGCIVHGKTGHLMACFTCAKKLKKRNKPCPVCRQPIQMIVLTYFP
Beta apoptosis – beta cell apoptosis inhibition | INS-1E cytokine-induced death, ATP luminescence, 48 h; percent of positive-control rescue, neutral wells zero | protection from apoptosis, % (no concentration beside the values) | hit rate 0.8% among 300,000 | AID 435005;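 active = Every replicate reaches about 75%, or at least half do and their mean reaches it too, limit read from the data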;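 note: 0% = cytokine-treated negative control wells and 100% = positive control rescue; higher means more ATP so stronger rescue from cytokine killing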
GRIN3A LBD mod – modulates the human NR3A ligand-binding domain | NR3A LBD differential scanning fluorimetry, Tm shift; 0% = protein alone, 100% = glycine-bound protein | Tm shift relative to glycine control, % at 25 µM | hit rate 2.5% among 340,000 | AID 1259313;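 active = melting temperature shift of at least 10% of the positive control shift, at one fixed dose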
MPTP counter – Rhodamine 123 counter-screen of mitochondrial pore hits; hit rate 78% among 5,000; inhibition, % at 10 µM; isolated mitochondria, membrane potential, Rhodamine 123 fluorescence; shares compounds with MPTP block; in the data active = inhibition above about 22%;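 note: 0% = DMSO vehicle and 100% = positive control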
MPTP swell DR – MPTP inhibition, dose response swelling confirmation; shares compounds with MPTP block; isolated mitochondria swelling, absorbance; IC50, µM; hit rate 58% among 780; in the data active = IC50 below about 20 µM
MPTP cs DR – active in counter-screen for permeability transition pore inhibitors; shares compounds with MPTP block; isolated mitochondria counterscreen, fluorescence read-out; IC50, µM; hit rate 49% among 780; AID 651564; in the data active = IC50 below about 80 µM
* marks the source's active call; other numbers are inactive results; i = inactive; ? = inconclusive; · = no result shown.

SMILES	SKKanGAS inh	CSC inhib	MPTP block	Mdm2-MdmX inh	Beta apoptosis	GRIN3A LBD mod	MPTP counter	MPTP swell DR	MPTP cs DR
O=C(Nc1ccc2c(c1)OCO2)Nc1ccc(Cl)cc1Cl	-10.0	8.6	83.4*	-12.4	·	34.2*	94.3*	·	·
O=C(Cc1ccc(Cl)cc1)Nc1ccc(SC(F)F)cc1	0.3	34.1	92.0*	-53.3	-0.4	8.2	104.5*	·	·
N#C/C(=C(/O)COc1ccccc1)c1nc2ccccc2s1	?	11.9	84.2*	6.6	15.7	-0.6	81.3*	·	·
Cc1cccc(C)c1NC(=O)c1cc(S(=O)(=O)N2CCc3ccccc32)cn1C	1.2	-7.7	-1.0	23.7	1.8	-1.1	·	·	·
COc1ccc([N+](=O)[O-])cc1NC(=O)C(C)c1ccccc1 (centres undefined)	1.9	-18.5	1.4	26.5	-0.4	-1.2	·	·	·
Cc1cc(/C=N/n2cnnc2)c(C)n1-c1ccc(OCc2ccccc2F)cc1	25.5	40.2	98.2*	49.5	122.0*	-3.9	95.8*	·	·
S=C(NCc1ccco1)Nc1cccc(Cl)c1	-6.7	·	59.9*	-25.9	8.5	-3.6	72.7*	·	·
CC(C)c1ccc(S(=O)(=O)c2n[nH]n3c2nc(=O)c2ccccc23)cc1	9.9	18.9	57.6*	-12.2	-2.4	-10.4	60.4*	·	·
O=C(Nc1nc(-c2ccc(Cl)s2)cs1)c1ccncc1	-3.6	11.3	61.6*	9.0	9.9	-8.3	63.0*	·	·
CCN(C(=O)COC(=O)c1nc(Cl)ccc1Cl)C1CCS(=O)(=O)C1 (centres undefined)	8.3	-10.2	-1.0	37.8	9.7	1.6	·	·	·
CCOc1ccccc1N1CCN(C(=O)Nc2ccc(F)c(Cl)c2)CC1	29.5	8.4	88.0*	23.0	11.6	-1.3	92.8*	·	·
CCOc1ccc(S(=O)(=O)N(CC)CC(=O)NCc2cccnc2)cc1C	4.0	-3.4	-0.4	31.0	-4.9	-0.9	·	·	·
CN(C)c1ccc(CNC(=O)C2CCC(CNc3c(N4CCCCC4)c(=O)c3=O)CC2)cc1 (centres undefined)	5.2	-10.2	0.5	16.5	4.8	-3.0	·	·	·
COc1ccc(S(=O)(=O)N2CCCC(C(=O)NCCN3CCOCC3)C2)cc1C (centres undefined)	-1.2	·	-0.6	12.4	-5.1	-1.7	·	·	·
CCOC(=O)[C@H](CCc1ccccc1)N[C@@H](C)C(=O)N1[C@H](C(=O)O)C[C@@H]2CCC[C@@H]21	-1.6	-5.2	-0.7	-14.2	3.0	-1.7	·	·	·
Cc1ccc(NC(=O)CSc2nc(=O)cc(N)n2-c2ccccc2)cc1	23.2	0.3	0.1	-12.3	-9.1	1.0	·	·	·
O=C(Nc1cccc(Cl)c1)Nc1cc(S(=O)(=O)N2CCOCC2)ccc1N1CCCC1	-3.4	-1.2	87.0*	10.8	6.9	2.9	74.9*	·	·
O=S(=O)(c1ccc(Cl)cc1)N1CCN(C(=S)Nc2ccc(F)c(Cl)c2)CC1	8.8	26.7	84.7*	37.1	2.7	18.5*	88.0*	·	·
CNC(=S)N/N=C/C1=CCC2CC1C2(C)C (centres undefined)	-5.6	-16.5	-6.1	20.6	-6.7	-3.2	·	·	·
CCn1nc(C)c(CNC(=O)c2cc(COc3ccc(F)cc3Cl)on2)c1C	-5.9	-5.4	52.6*	-17.1	31.6	0.4	36.3*	·	·
Cn1c(SCc2cccc(C#N)c2)nc2ccccc2c1=O	-6.4	-15.3	3.7	17.2	1.9	-2.6	·	·	·
O=C(Nc1ccc(OC(F)F)c(Cl)c1)c1cccc(OC(F)F)c1	-0.6	31.8	97.0*	25.4	3.4	34.4*	94.8*	·	·
CCN(C1CCCCC1)S(=O)(=O)c1ccc(S(=O)(=O)NCc2ccncc2)cc1	3.9	17.3	98.2*	23.4	102.6*	5.7	92.5*	·	·
O=C(CSCc1ccc(Cl)cc1)Nc1ccc(S(=O)(=O)N2CCCCCC2)cc1	1.5	42.9	53.4*	-24.6	-4.4	-5.6	80.0*	·	·
O=C(Nc1ccc(Cl)cc1)N(C1=NCCC1)c1ccc(OC(F)F)cc1	-3.5	-3.9	89.6*	-0.1	-0.4	22.6*	99.3*	·	·
Cc1ccc(O)c(C(=O)c2cnc3c(c2)c(=O)n(C)c(=O)n3C)c1	-1.9	0.8	-0.3	-1.7	-11.8	0.0	·	·	·
Cc1ccc(N=C(NOCc2ccc(Cl)cc2Cl)c2nonc2N)c(C)c1	33.7	0.7	4.8	29.8	10.7	·	·	·	·

Screening data as filed in PubChem.
